The source of these data is PubChem BioAssay (NCATS).

Inconclusive results are not listed. Entries that show only a call come without a potency. Calls of active or inactive are those of the source. Calls come from the whole dose curve; as a rule, active = well fitted inhibition curve with a large enough effect; inconclusive = small, poorly fitted or top-dose-only effect; inactive = flat fitted curve, though single readings scatter.

This test can be described thus: P-glycoprotein substrates identified in KB-8-5-11 adenocarcinoma cell line, qHTS therapeutic library screen (AID 1346987). Note: nearly all actives have a fitted effect of over 65% in size. Particulars: KB-8-5-11 (P-gp overexpressing) viability, CellTiter-Glo, 72 h; series mostly up to 44.5 µM. A digest of the protocol:
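Luminescence from CellTiter-Glo, read 5 min after addition, quantified survival of KB-8-5-11 (P-gp-overexpressing) cells exposed to compounds for 72 h. AC50 was derived from concentration-response curves.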
Background: In qHTS, concentration-response curves come from the screen itself.
Regarding `CCCCC(CC)CCC(CC(C)C)OS(=O)(=O)O` (stereo not drawn), the Potency entry was “inactive”.

On to `NC[C@H]1O[C@H](O[C@H]2[C@H](O)[C@@H](O[C@H]3O[C@H](CO)[C@@H](O)[C@H](N)[C@H]3O)[C@H](N)C[C@@H]2N)[C@H](N)C[C@@H]1O`, for which the Potency result is “inactive”.

For the molecule `OC[C@H]1OC([S-])[C@H](O)[C@@H](O)[C@@H]1O.[Au+]` (stereo partly drawn), the Potency entry is “inactive”.

`O=C(O)/C=C/C(=O)Nc1ccc(S(=O)(=O)Nc2nccs2)cc1`: the Potency result is “inactive”.

For the molecule `O=C(O)Cc1nn(Cc2ccc(Br)cc2F)c(=O)c2ccccc12`, the Potency result is “inactive”.

For the molecule `COc1cc2c(cc1OC)[C@@H](Cc1cc(OC)c(OC)c(OC)c1)[N+](C)(CCCOC(=O)CC/C=C/CCC(=O)OCCC[N+]1(C)CCc3cc(OC)c(OC)cc3[C@H]1Cc1cc(OC)c(OC)c(OC)c1)CC2` (stereo partly drawn), the Potency result is “inactive”.

Turning to `C[C@@H](O)[C@H]1C(=O)N2C(C(=O)[O-])=C(SC3Cn4cnc[n+]4C3)[C@H](C)[C@H]12` (stereo partly drawn), the Potency result was “inactive”.

In the case of `O=C(O)CC/C=C\CC[C@@H]1[C@@H](N2CCCCC2)[C@@H](O)C[C@@H]1OCc1ccc(-c2ccccc2)cc1`, the Potency entry is “inactive”.

Consider `CC(=O)Nc1c(I)c(C(=O)O)c(I)c(N(C)C(C)=O)c1I`, for which the Potency entry is “inactive”.

In the case of `C(=C\c1ccncc1)/c1ccccc1`, the Potency entry was “inactive”.

With `C=Cc1c(C)c2cc3nc(cc4[nH]c(cc5nc(cc1[nH]2)C(C)=C5CCC(=O)OC)c(CCC(=O)O)c4C)[C@@]1(C)C3=CC=C(C(=O)OC)[C@H]1C(=O)OC`, the Potency result was “inactive”.

As to `CCCCC/C=C\C/C=C\C/C=C\CCCCC(=O)O`, the Potency entry is “inactive”.

For `O=C(NCCNCC(O)COc1ccc(O)cc1)N1CCOCC1` (stereo not drawn), the Potency entry was “inactive”.
